Measured values as given in article PMC8384837, “Expanding the binding specificity for RNA recognition by a PUF domain”.

Target: PUM1 PUF domain R3-GPR (Homo sapiens, UniProt Q14671 828-1176, C935G;R936P;Q939R)
Assay: yeast three-hybrid, YBZ-1, SC-Leu-His + 0.5 mM 3-AT, 4 days
Conditions: tags: N-Gal4 AD-HA kept; label: inside an RPR1-promoter hybrid RNA with tandem MS2 sites; ssRNA
In short: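 The interaction score is the logarithmic change in variant frequency from input to selection. It uses log2, with a pseudocount of 1 for absent variants, and frequencies came from PCR-amplified, Illumina-sequenced repeat regions. The libraries were Pumilio-1 PUF domains randomized at the three base-contacting residues per repeat, co-expressed with matching RNA elements in strain YBZ-1 (LexA–MS2 coat fusion, HIS3 reporter). Plating lasted four days on SC-Leu (input) or SC-Leu-His + 0.5 mM 3-AT (selection).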

Chain of PUM1 PUF domain R3-GPR (Q14671 828-1176 C935G/R936P/Q939R): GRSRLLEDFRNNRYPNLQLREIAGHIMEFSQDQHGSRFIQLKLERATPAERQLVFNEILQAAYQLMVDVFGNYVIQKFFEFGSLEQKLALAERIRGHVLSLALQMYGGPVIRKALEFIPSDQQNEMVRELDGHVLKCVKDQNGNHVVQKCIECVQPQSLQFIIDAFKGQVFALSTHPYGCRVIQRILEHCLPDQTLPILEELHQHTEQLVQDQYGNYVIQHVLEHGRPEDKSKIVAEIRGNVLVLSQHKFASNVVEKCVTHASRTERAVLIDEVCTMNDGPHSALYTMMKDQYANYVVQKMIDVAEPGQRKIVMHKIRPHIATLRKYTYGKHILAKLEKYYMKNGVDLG

Sequence | binding signal
GGCUAGAACUAGUGGAUCCCCCGGCGCCCGGCGGCUCGAGCCCGGGUAAGUGUAAAUAGUCUGCAUGCCGCCGGGCGCCAUGCCUGCAGGUCGACUCUAGAAAACAUG | 0.81 log2 enrichment (interaction score)
GGCUAGAACUAGUGGAUCCCCCGGCGCCCGGCGGCUCGAGCCCGGGUAAGUGUAAGUAGUCUGCAUGCCGCCGGGCGCCAUGCCUGCAGGUCGACUCUAGAAAACAUG | 1.82 log2 enrichment (interaction score)
GGCUAGAACUAGUGGAUCCCCCGGCGCCCGGCGGCUCGAGCCCGGGUAAGUGUAAUUAGUCUGCAUGCCGCCGGGCGCCAUGCCUGCAGGUCGACUCUAGAAAACAUG | 3.57 log2 enrichment (interaction score)
GGCUAGAACUAGUGGAUCCCCCGGCGCCCGGCGGCUCGAGCCCGGGUAAGUGUAACUAGUCUGCAUGCCGCCGGGCGCCAUGCCUGCAGGUCGACUCUAGAAAACAUG | 1.8 log2 enrichment (interaction score)
